HP1b chromo inh: HTS for Inhibitors of HP1-beta Chromodomain Interactions with Methylated Histone Tails. AlphaScreen HP1-beta / biotin-H3K9me3 peptide binding. actives 0.56% (n = 390,000). Chromobox protein homolog 1 (Homo sapiens), P83916. Potency, µM (titrated, usually from 114 µM), inactives show at the highest dose activity change, negative = inhibition, hits mostly inhibitors; note: nearly all actives have a fitted effect of over 70% in size
Target sequence (P83916 whole entry, looked up): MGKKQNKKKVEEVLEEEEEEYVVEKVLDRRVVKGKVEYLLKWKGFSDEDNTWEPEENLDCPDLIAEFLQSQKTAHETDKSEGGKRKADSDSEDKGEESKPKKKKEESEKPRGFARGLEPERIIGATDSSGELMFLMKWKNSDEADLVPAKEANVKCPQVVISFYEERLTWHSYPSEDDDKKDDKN
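AlphaScreen: HP1-beta (50 nM) preformed 30 min with biotin-H3(1-18)K9me3 peptide (50 nM) in PBS pH 7.4, 0.01% Tween-20. Compound added for 30 min at RT, then streptavidin donor/nickel chelate acceptor beads (10 ug/mL) for 30 min.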
BAZ2B block: qHTS Assay for Inhibitors of BAZ2B; Bromodomain adjacent to zinc finger domain protein 2B (Homo sapiens), Q9UIF8; Potency, µM (top dose mostly 114 µM), for inactives: at the top dose activity change, negative = inhibition, hits mostly inhibitors; AlphaScreen BAZ2B-H3K14Ac peptide displacement; actives 4.4% (n = 360,000); note: % is set by controls: 0 for no effect and ±100 for the full control effect; nearly all actives have a fitted effect of over 60% in size
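Compounds, titrated to a top concentration of 110 uM, were incubated 30 min at room temperature with preformed BAZ2B/acetyl-K14 H3 peptide complex (50 nM each). Proximity signal was measured by AlphaScreen after 20 min with beads.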
G9a inh: qHTS Assay for Inhibitors of Histone Lysine Methyltransferase G9a | Potency, µM (doses to about 102 µM), for inactives: at the highest dose activity, negative = inhibition, hits mostly inhibitors | Histone-lysine N-methyltransferase EHMT2 (Homo sapiens), Q96KQ7 | G9a H3K9 monomethylation, AlphaScreen, 2 h | AID 504332, 2011 | actives 8.8% (n = 350,000); note: % is set by controls: 0 for no effect and ±100 for the full control effect; nearly all actives have a fitted effect of over 75% in size
Target sequence (Q96KQ7 913-1193 limits assumed): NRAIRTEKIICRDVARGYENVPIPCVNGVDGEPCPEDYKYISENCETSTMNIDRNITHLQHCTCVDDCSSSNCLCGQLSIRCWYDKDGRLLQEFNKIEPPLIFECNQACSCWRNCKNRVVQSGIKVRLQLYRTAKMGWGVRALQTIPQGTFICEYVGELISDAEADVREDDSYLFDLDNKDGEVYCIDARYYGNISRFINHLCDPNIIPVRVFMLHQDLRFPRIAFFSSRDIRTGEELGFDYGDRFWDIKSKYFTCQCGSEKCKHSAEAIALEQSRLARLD
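Readings reflect AlphaScreen signal from monomethyl-H3K9 antibody detection. HMT at 20 nM; substrate b-H3K9 500 nM; cofactor SAM 20 uM; 2 h RT reaction; compounds tested as titrations in qHTS with 15 min preincubation.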
JMJD2A Tudor inh: qHTS Assay for Inhibitors of JMJD2A-Tudor Domain | AlphaScreen JMJD2A-Tudor / H3K4me3 peptide binding | Potency, µM (titrated, usually from 114 µM), for inactives: at the highest dose activity change, negative = inhibition, most hits filed as inhibitors | actives 4.4% (n = 390,000) | AID 504339, 2011; note: % is set by controls: 0 for no effect and ±100 for the full control effect; nearly all actives have a fitted effect of over 50% in size
L3MBTL1 inh: qHTS Assay for the Inhibitors of L3MBTL1. Lethal(3)malignant brain tumor-like protein 1 (Homo sapiens), Q9Y468. AlphaScreen L3MBTL1–H3K9me1 peptide binding. Potency, µM (highest dose often 57.1 µM), without a hit: top-dose activity, negative = inhibition, hits mostly inhibitors. actives 0.66% (n = 230,000); note: % is set by controls: 0 for no effect and ±100 for the full control effect; nearly all actives have a fitted effect of over 60% in size
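Read-out is AlphaScreen signal from streptavidin donor and nickel chelate acceptor beads (10 ug/mL final each) bridging L3MBTL1 (50 nM) and biotinylated K9-monomethylated H3(1-15) peptide (75 nM), after 30 min compound exposure at room temperature.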
The depositor's hits bear a star; ? = inconclusive; nt = no result given; [ ] = dose if it differs, or a comment. Most compounds without a hit are left out; they make up all but 11% or so of the library. Calls come from the whole dose curve; as a rule, active = well fitted inhibition curve with a large enough effect; inconclusive = small, poorly fitted or top-dose-only effect; inactive = no such curve, though single readings can be large or run the other way. Potency is the fitted concentration of half-maximal effect.

SMILES	HP1b chromo inh	BAZ2B block	G9a inh	JMJD2A Tudor inh	L3MBTL1 inh
CCOc1cc(-c2nn3cnnc3s2)cc(OCC)c1OCC	-9%	3%	2%	18µM*	3%
CCn1c(COc2ccc(Cl)cc2)nnc1SCc1ccc(C#N)cc1	62%	-1%	40µM*	-24%[11.4 µM]	6%
CCCN1CNc2c(c(=O)[nH]c(=S)n2CCc2ccc(Cl)c(Cl)c2)C1	37%	nt	nt	-4%	nt
Cc1cccc(/C=N/n2c(COc3ccccc3)n[nH]c2=S)c1	4%	?	3.2µM*	?	nt
COc1ccc2c(CC(=O)OCC(=O)Nc3ccc(S(N)(=O)=O)cc3)coc2c1	6%	-10%	11%[12.7 µM]	-32%	nt
COc1ccc(CNC(=O)C2CCN(c3nccs3)CC2)cc1	6%	8%	2%	1%	3%
COc1cc(C)c(CNC2CCCCC2)cc1C	?	?	32µM*	5µM*	nt
CCn1c(O)c(C=Nc2ccccc2)sc1=O	40%	-21%	-31%	-21%	-4%
Cc1ccc(C)c(NC(=O)Cn2cc(S(=O)(=O)N3CCCC3)c(S(=O)(=O)N3CCCC3)c2)c1	22%	-7%[57.1 µM]	-9%[59 µM]	-1%	nt
COC(=O)[C@@]1(Cc2ccc(OC)cc2)[C@H]2c3cc(C(=O)N4CCCC4)n(CCSCCO)c3C[C@H]2CN1C(=O)c1ccccc1	31%	?	35µM*	-16%	-12%
COc1cc(C(=O)N2CCN(CCCc3ccccc3)CC2)cc(OC)c1OC	-12%	nt	nt	20µM*	nt
CCCC[C@]12Cc3ccccc3[C@H](O1)C1=C(O2)C(=O)c2ccccc2C1=O	nt	5%[22.9 µM]	19%[2.33 µM]	nt	nt
C=C(c1cccc2ccccc12)P(=O)(O)O	47%	13%	16µM*	?	?
C[C@H](Cc1ccccc1)Nc1ncnc2c1ncn2[C@@H]1O[C@H](CO)[C@H](O)[C@H]1O	nt	nt	10%	nt	nt
COC(=O)c1cc(NC(=O)c2cccnc2)cc(C(=O)OC)c1	40%	-15%	-1%	-8%	8%
CC(=O)c1ccc(N2C(=O)Nc3ccccc3S2(=O)=O)cc1	34%	-10%	-34%[59 µM]	-11%	nt
COCCNC(=O)CSc1nnc(-c2ccc(OC)c(OC)c2)c(-c2ccc(OC)c(OC)c2)n1	-6%	-4%	-7%[59 µM]	-11%	nt
COc1ccc(NC(=O)c2ccco2)cc1NC(=O)c1cccc(C)c1OC	-9%	?	0%[59 µM]	20µM*	nt
CCOc1ccc(NC(=O)c2cc(S(=O)(=O)N3CCc4ccccc43)ccc2F)cc1	19%	-5%	5%[59 µM]	-9%	nt
COc1ccc(N2CCN(C(=O)CN3CCN(c4nc(-c5ccc(F)cc5)cs4)CC3)CC2)cc1	?	20µM*	?	32µM*	-2%
O=C(O)c1ccc(COc2ccccc2/C=C2/NC(=O)N(c3cccc(Cl)c3)C2=O)cc1	?	79µM*	-15%[59 µM]	?	-6%
CCCCN(C)C(=O)c1ccc2c(c1)N(Cc1cccc(Cl)c1)C(=O)c1ccccc1S2=O (stereo unspecified)	35%	1%	-7%[59 µM]	-14%	nt
COC(=O)[C@@]1(Cc2ccc(F)cc2)[C@H]2c3cc(C(=O)N4CCCC4)n(CCO)c3C[C@H]2CN1C(=O)c1ccccc1	6%	?	?	-23%	-2%
Cc1cc(C)c2c(CC(=O)N(Cc3ccc(N(C)C)cc3)Cc3ccco3)coc2c1	?	10µM*	11µM*	13µM*	nt
O=C(CSc1cccc[n+]1[O-])Nc1c(Br)cc([N+](=O)[O-])cc1Br	27%	-16%	?	-10%	3%
SMILES	HP1b chromo inh	BAZ2B block	G9a inh	JMJD2A Tudor inh	L3MBTL1 inh
COc1ccc(NC(=O)c2ccc(-c3nc(CSc4ccc(C)cc4)c(C)o3)cc2)cc1Cl	7%	-9%	-8%[59 µM]	-22%	nt
O=C(CSc1nnc(-c2ccccn2)n1Cc1ccccc1)NC1CCCC1	27%	89µM*	-30%	-2%	-8%
CCOc1ccc(OCCC(=O)OCC(=O)N2CCN(S(=O)(=O)c3ccc(Cl)cc3)CC2)cc1	-20%	50µM*	nt	?	nt
COc1ccc(S(=O)(=O)N(C(=O)c2ccncc2)c2ccc(OC(=O)c3ccncc3)cc2)cc1	1%	-5%	35µM*	-25%	nt
O=C(Nc1ccc(N2CCN(C(=O)c3ccc(Cl)cc3)CC2)cc1)c1ccc2c(c1)OCCO2	-1%	-10%	79µM*	-32%	nt
CCOC(=O)c1c(NC(=O)c2cc3nc(-c4ccc(OC)cc4)cc(C(F)(F)F)n3n2)sc(C)c1C	24%	1%	-12%[59 µM]	-26%	nt
CN(CCC#N)C(=O)COC(=O)c1ccc2c(=O)n3c(nc2c1)CCC3	32%	-2%	10%	-17%	?
CC(C)C(=O)OCc1cn(-c2ccc(Cl)c(Cl)c2)nn1	-4%	66%	26%	22µM*	19%
CCCN(CCC)C(=O)c1c[nH]c2ccc(S(=O)(=O)N(C)c3ccc(Cl)cc3)cc2c1=O	56%	0%	-4%[59 µM]	-13%	nt
C#CCOCCOCCOCCNc1nc(N2CCN(C(=O)[C@H](CCCCN)n3cc(CCCC)nn3)CC2)nc(N2CCN(C(=O)[C@H](Cc3ccc(O)cc3)n3cc(CCO)nn3)CC2)n1	-19%	?	40µM*	79µM*	9%
CC(C)Oc1ccc(CNC(=O)c2ccc(NC(=O)N3CCSc4ncccc43)cc2)cc1	24%	-13%	-38%[59 µM]	-21%	nt
CCCOc1ccc(/C(O)=C2\C(=O)C(=O)N(CCCOC)C23C(=O)N(C)c2ccccc23)cc1 (stereo unspecified)	43%	29%	-38%[2.33 µM]	-6%	27%
CSc1cccc(NC(=O)CN2C(=O)COc3ccc(Cl)cc32)c1	28%	3%	7%[59 µM]	-1%	nt
COc1ccc(C(CCN2CCCCC2)c2c(OC)cc(OC)c3c(-c4ccccc4)cc(=O)oc23)cc1 (stereo unspecified)	2%	-25%	13%[12.7 µM]	?	nt
Cc1ccc(OCCSc2nc3ccccc3n2CC(=O)N2CCOCC2)cc1	35%	?	-17%[59 µM]	-31%	nt
Cc1ccc(N2CC(NC(=O)C3CCCCC3)CC2=O)cc1C (stereo unspecified)	25%	3%	5%[59 µM]	-5%	nt
CNc1ccccc1C(C)(C)c1cc(-c2cccc([N+](=O)[O-])c2)no1	-22%	?	32µM*	?	?
Cc1ccccc1CN1C(=O)c2ccccc2Sc2ccc(C(=O)NC3CCCCC3)cc21	9%	5%	-3%[59 µM]	-8%	nt
CN1CCN(c2ncc3ncc(=O)n(C4CC4)c3n2)CC1	nt	nt	0%[0.501 µM]	nt	nt
Cc1ccc(OCc2nc(-c3ccccn3)n[nH]2)cc1	51%	4µM*	71%[59 µM]	20µM*	nt
CC(C)(C)c1cc(C(=O)N/N=C/c2ccc(-c3ccccc3[N+](=O)[O-])o2)n[nH]1	-23%	?	40µM*	?	nt
CN1CCC(N(C)CC(O)c2ccccc2)CC1 (stereo unspecified)	-8%	50µM*	8.9µM*	3.5µM*	-5%
